MCF10A rerep: inducers of DNA re-replication in MCF 10A breast cells | MCF 10A DNA re-replication, Hoechst nuclear intensity, 48 h | Potency, µM (titrated, usually from 46.1 µM), usual class: activators | actives 2.9% (n = 350,000) | AID 624296; further: nearly all actives have a fitted effect of over 50% in size
SW480 rereplic: induces DNA re-replication in SW480 colon adenocarcinoma cells. SW480 DNA re-replication, Hoechst DNA content imaging, 48 h. Potency, µM (titrated, usually from 46.1 µM), actives largely listed as activators. actives 1.8% (n = 340,000). AID 624297; further: nearly all actives have a fitted effect of over 55% in size
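Hoechst fluorescence of nuclei (405 nm excitation, 500-530 nm emission) measured by plate-scanning imager after 48 hr compound exposure at 37 C; re-replication scored as increased number of nuclei with elevated intensity.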
KB-V1 cytotox: kills drug-selected multidrug resistant KB-V1 cells | KB-V1 MDR cells viability, CellTiter-Glo, 72 h | Potency, µM (top dose mostly 46.1 µM), usual class: cytotoxic | actives 3.4% (n = 400,000) | AID 1347076; further: nearly all actives have a fitted effect of over 60% in size
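Cytotoxicity toward P-gp-expressing KB-V1 cells was determined as loss of CellTiter-Glo luminescence after 72 h at 37 degrees C. Compounds were tested in quantitative HTS format across a concentration range, with curves fitted to normalized data.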
KB-3-1 cytotox: KB-3-1 parental cell cytotoxicity | Potency, µM (highest dose often 46.1 µM), actives largely listed as cytotoxic | KB-3-1 viability, CellTiter-Glo ATP luminescence, 72 h | actives 1.4% (n = 400,000); further: nearly all actives have a fitted effect of over 60% in size
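Parental KB-3-1 viability, qHTS format: 72 h compound exposure, 37 °C; CellTiter-Glo; media-only wells and DMSO plates as controls; concentration-effect fits on corrected data.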
RORg inh: ROR gamma (mouse) transcription inhibition | Drosophila S2 Gal4-RORgamma UAS-luciferase reporter, 20 h | Potency, µM (series often up to 53.6 µM), most hits filed as inhibitors | actives 5.4% (n = 310,000); further: nearly all actives have a fitted effect of over 60% in size
Target sequence (P51450 whole entry, looked up, the tested form may be a part): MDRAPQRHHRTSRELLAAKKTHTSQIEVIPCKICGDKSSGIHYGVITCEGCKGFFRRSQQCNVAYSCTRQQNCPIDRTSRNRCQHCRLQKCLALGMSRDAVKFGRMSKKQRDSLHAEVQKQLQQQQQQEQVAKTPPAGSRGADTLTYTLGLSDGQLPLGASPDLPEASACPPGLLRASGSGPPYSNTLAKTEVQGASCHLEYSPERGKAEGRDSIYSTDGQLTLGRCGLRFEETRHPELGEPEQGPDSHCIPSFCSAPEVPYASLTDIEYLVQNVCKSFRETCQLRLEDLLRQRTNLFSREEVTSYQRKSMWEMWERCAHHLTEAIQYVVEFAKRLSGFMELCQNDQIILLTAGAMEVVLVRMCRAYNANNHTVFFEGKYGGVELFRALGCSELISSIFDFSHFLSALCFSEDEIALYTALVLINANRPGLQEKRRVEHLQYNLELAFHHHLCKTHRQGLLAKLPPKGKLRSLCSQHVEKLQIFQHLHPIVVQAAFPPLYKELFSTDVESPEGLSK
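Stable Schneider cell line, Gal4 DNA-binding domain fused to ROR gamma, UAS-luciferase. Cmpd 1 hr RT → CuSO4 700 uM final → 20 hr RT → luciferase reagent 10 min → luminescence.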
Gal4-VP16 FLuc: Gal4-VP16 reporter inhibition counter-screen; actives 3.5% (n = 310,000); Drosophila S2 Gal4-VP16 UAS-luciferase, luminescence, 20 h; AID 2546; Potency, µM (top dose mostly 53.6 µM), hits mostly inhibitors;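 further: Gal4-VP16 expression switched on by copper sulfate through the metallothionein promoter; nearly all actives have a fitted effect of over 50% in size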
A number is an active result; i = inactive; ? = inconclusive; nt = no result shown; ! = not confirmed by another sample. The list is not random: actives were taken first. Their share in the collection is about 10%. The call rests on the fitted dose curve; in most records, active means well fitted curve in the direction sought with a large enough effect; inconclusive means small, poorly fitted or top-dose-only effect, or another doubt; inactive means no such curve, though single readings can be large; an effect the other way counts as inactive or inconclusive.

SMILES	MCF10A rerep	SW480 rereplic	KB-V1 cytotox	KB-3-1 cytotox	RORg inh	Gal4-VP16 FLuc
CC(C)C[C@H](NC(=O)c1ccc(NCc2cnc[nH]2)cc1-c1cccc2ccccc12)C(=O)O	nt	nt	nt	nt	i	i
CC(C)C1C(=O)N(Cc2cn(CC3CCCCC3)nn2)CCS(=O)(=O)N1Cc1ccc(-c2ccc(Cl)nc2)cc1 (configuration not stated)	nt	nt	i	?	nt	nt
CC1CC(=O)NN=C1c1ccc(NCCO)c([N+](=O)[O-])c1 (configuration not stated)	i	i	0.13µM	i	i	i
COc1cccc(N2CCN(C(=O)c3cnc4c(-c5ccc(F)cc5)c(C)nn4c3C)CC2)c1	nt	nt	i	i	nt	nt
CCOc1ccc(CNC(=O)Cn2nc(C)n3cccc3c2=O)cc1	nt	nt	i	i	nt	nt
O=C(NCc1ccco1)C1CCN(c2nc3ccccc3n2Cc2ccc(F)cc2)CC1	i	i	i	i	i	i
Cc1cccc(C(=O)N=c2c(C#N)cc3c(=O)n4cccc(C)c4nc3n2Cc2ccco2)c1	18.4µM	23.1µM	i	?	i	i
O=C(Nc1ccc(N2CCOCC2)cc1)c1cnccn1	i	i	i	i	5.01µM	7.94µM
Cc1ccc(-c2ccc(=O)n(CC(=O)Nc3ccc4c(c3)OCCO4)n2)cc1	?	i	i	i	i	i
CN(C(=O)c1cc2c(s1)-c1ccc(Cl)cc1SC2)c1cccc(C(F)(F)F)c1	nt	nt	i	i	nt	nt
CN1/C(=C\C(=O)C(F)F)C(C)(C)c2ccccc21	i	i	i	i	i	i
COc1ccc(C(=O)O/N=C(\N)c2ccccc2)c(OC)c1	i	?	i	i	4.47µM	8.91µM
CC(=O)Nc1ccc(SCC(=O)c2c(N)n(Cc3ccccc3)c(=O)n(C)c2=O)cc1	i	i	i	i	i	i
COc1ccc(C(=O)C2CCCN(Cc3cccn3-c3ccc(Cl)cn3)C2)c(OC)c1 (configuration not stated)	i	i	12µM	?	i	?
O=C(Nc1cccc(C(=O)N2CCN(c3ccc(F)cc3)CC2)c1)c1nsc2ccccc12	nt	nt	i	i	nt	nt
Cc1cccc(NC(=S)N2CCCCCC2)c1C	i	i	i	i	?	?
Cc1cccc(Nc2nc(-c3ccccn3)cs2)n1	i	?	0.52µM	9.2µM	1.6µM	2.5µM
S=C(N/N=C/c1ccc2ncccc2c1)Nc1cccnc1	i	i	i	i	4.47µM	?
Brc1cccc(-c2nnc(SCc3nc4ccccc4[nH]3)o2)c1	i	i	i	i	11µM	i
Cn1c(=O)c2c(nc(N3CCOCC3)n2Cc2ccc(Br)cc2)n(C)c1=O	nt	nt	?	i	nt	nt
Cc1cc(=O)c2c(O)c3c(O)cc(O)c4c5c(O)cc(O)c6c(O)c7c(=O)cc(C)c8c1c2c(c34)c(c65)c78	nt	nt	nt	nt	i	i
Cc1[nH]n(-c2ccccc2)c(=O)c1N=Nc1ccccc1C(=O)N1CCOCC1	i	i	?	?	?	i
O=C(Nc1cccc(NC(=O)c2ccccc2Cl)c1)c1ccc([N+](=O)[O-])o1	3.7µM	?	?	?	?	?
O=C1c2ccc3c4c(ccc(c24)C(=O)N1Cc1cccnc1)C(=O)N(Cc1cccnc1)C3=O	nt	nt	nt	nt	i	i
COC(CC(=O)NNC(=S)Nc1ccc(Cl)cc1)OC	i	i	i	i	?	?
SMILES	MCF10A rerep	SW480 rereplic	KB-V1 cytotox	KB-3-1 cytotox	RORg inh	Gal4-VP16 FLuc
COc1cc(Nc2c3ccccc3nc3ccccc23)cc(OC)c1OC	?	23µM	?	?	i	?
COc1ccc(C2=NOC(C(=O)N3CCCc4ccccc43)C2)cc1 (configuration not stated)	?	i	13µM	i	i	i
COc1ccc(OCC(=O)OCc2cc(=O)n3nc(C4CCCCC4)sc3n2)cc1	nt	nt	i	i	nt	nt
O=C(c1cn(-c2ccccc2)nc1-c1cccs1)N1CCOCC1	i	i	?	i	i	i
CC(C)N(Cc1nc(-c2ccc(Cl)cc2)no1)C(=O)C(c1ccccc1)c1ccccc1	i	i	?	?	i	i
Cc1cc(NC(=O)c2ccc(NC(=O)c3cccs3)cc2)no1	i	i	14.6µM	i	?	?
S=C(NCCSCc1c(Cl)cccc1Cl)Nc1ccccc1	?	i	21µM	?	2µM	5µM
COc1cc(/C=C2\C=Cc3ccccc32)ccc1N(C)C	nt	nt	i	i	nt	nt
Nc1c(C(=O)N2CCCCC2)sc(=S)n1-c1ccccc1	?	i	18µM	i	i	?
CC(C)C[C@H]1CN(CCCC[C@H]2CNC(=O)C(=O)N2CC2CCCCC2)C(=O)C(=O)N1CCc1ccccc1	nt	nt	i	i	nt	nt
CN(Cc1ccccc1)C(=O)CSc1nnc(-c2ccco2)n1-c1ccccc1	i	i	3.66µM	i	i	i
CC(C)C[C@H](NC(=O)c1[nH]cnc1C(=O)Nc1ccc(Cl)cc1)C(=O)OC(C)(C)C	i	?	?	?	2.8µM	4µM
COC(=O)C1CCN(C2CN(Cc3ccccc3)S(=O)(=O)C2)CC1 (configuration not stated)	nt	nt	i	i	nt	nt
Cc1cc2oc(C(=O)N(Cc3ccccc3)C3CCS(=O)(=O)C3)cc(=O)c2cc1C (configuration not stated)	nt	nt	i	i	nt	nt
CCOC(=O)c1c(C)nc2sc(C(=O)Nc3ccc(OC)cc3)c(N)c2c1-c1ccc(OC)cc1	3.5µM	?	4.1µM	5.8µM	i	i
CC(=O)c1cc(-c2ccc(F)cc2)n(CC(=O)NC2CCC(C)CC2)c1C (configuration not stated)	nt	nt	?	i	nt	nt
O=C(CSc1nnc(-c2ccccc2F)o1)N1CCc2ccccc21	nt	nt	i	i	nt	nt
CCCCOCCCNC(=O)C[C@@H]1C[C@@]2(C(=O)OC)CC(C)(C)CC=C2N(Cc2cccc3ccccc23)C1=O	nt	nt	20.6µM	?	nt	nt
COC(=O)C1=CN(Cc2ccc(OC)cc2)C=C(C(=O)OC)C1c1ccsc1	?	23µM	?	i	i	i
NC(=O)c1cccc(-c2ccnc3c2CC(C(=O)NCc2ccccc2)O3)c1 (configuration not stated)	nt	nt	i	3.66µM	nt	nt
Cc1[nH]c2ccccc2c1C(O)c1ccncc1 (configuration not stated)	i	i	i	i	i	i
Cc1ccc(NC(=O)c2ccc(-c3nn(C)c(=O)c4ccccc34)cc2)cc1	i	i	20.6µM	i	i	i
CCCCNc1c(-c2ccc(SC(C)CC)cc2)nc2ccccn12 (configuration not stated)	?	?	13µM!	18µM!	nt	nt
CC(C)CCNC(=O)c1ccccc1SCC(=O)NC1CCCCCCC1	i	i	5.8µM	i	nt	nt
CN(C)c1nc(=NCc2ccco2)ss1	21µM	i	i	i	?	?
CCCCn1c(=O)nc2n(-c3ccccc3)c3ccccc3cc-2c1=O	i	i	10.3µM	?	i	i

Bioassay records deposited in PubChem BioAssay by National Center for Advancing Translational Sciences (NCATS).
